Data taken from the supplement of paper PMC6992640.
± gives the standard deviation of the averaged measurements.

What was measured:
Experiment in all cases: cell viability (% of vehicle); higher = less cytotoxic
Details in all cases: 10 µM; 72 h
HCI01 = system: HCI01 (cells of a triple-negative basal-like breast cancer xenograft)
HCI03 = system: HCI03 (cells of an ER-positive luminal breast cancer xenograft)
HCI09 = system: HCI09 (cells of a triple-negative luminal androgen receptor type breast cancer xenograft)
HCI11 = system: HCI11 (cells of an ER-positive luminal breast cancer xenograft)
HCI13 = system: HCI13 (cells of an ER-positive luminal breast cancer xenograft)
HCI16 = system: HCI16 (cells of a triple-negative basal-like breast cancer xenograft)
UCD52 = system: UCD52 (cells of a triple-negative basal-like breast cancer xenograft)
WHIM2 = system: WHIM2 (cells of a triple-negative basal-like breast cancer xenograft)
WHIM30 = system: WHIM30 (cells of a triple-negative basal-like breast cancer xenograft)
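Also: PDX cells carrying CMV promoter-driven luciferase, viability read as total photon flux per second by IVIS imaging following D-luciferin, vehicle control 0.1% DMSO.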

| Structure (SMILES) | cell viability (HCI01) | cell viability (HCI03) | cell viability (HCI09) | cell viability (HCI11) | cell viability (HCI13) | cell viability (HCI16) | cell viability (UCD52) | cell viability (WHIM2) | cell viability (WHIM30) |
| --- | --- | --- | --- | --- | --- | --- | --- | --- | --- |
| CCCCCOc1ccc(-c2cc(-c3ccc(C(=O)NC4CC(O)C(O)NC(=O)C5C(O)C(C)CN5C(=O)C(C(O)CC(N)=O)NC(=O)C(C(O)C(O)c5ccc(O)c(OS(=O)(=O)[O-])c5)NC(=O)C5CC(O)CN5C(=O)C(C(C)O)NC4=O)cc3)no2)cc1.[Na+] (stereo unspecified) [Micafungin sodium] | 104 ± 7.9 | 96.4 | 85.7 ± 5.6 | 92.6 | 113 ± 4 | 93.3 | 75.7 ± 12 | 39.4 ± 2.2 | 99 ± 12 |
| Nc1ccc(C(=O)[O-])c(O)c1.O.O.[Na+] [Sodium 4-Aminosalicylate] | 138 ± 21 | 157 | 108 ± 20 | 95.3 | 96.8 ± 13 | 143 | 77.7 ± 16 | 87.9 ± 20 | 92.3 ± 1.1 |
| CC(C)OC(=O)C(C(=O)OC(C)C)=C1SC=CS1 [Malotilate] | 108 ± 12 | 84.3 | 90.2 ± 13 | 90.9 | 89.8 ± 3.1 | 75.5 | 89.5 ± 2.4 | 75.6 ± 17 | 97.9 ± 4 |
| CCC1OC(=O)C(C)C(OC2CC(C)(OC)C(O)C(C)O2)C(C)C(OC2OC(C)CC(N(C)C)C2O)C(C)(O)CC(C)C(=O)C(C)C(O)C1(C)O (stereo unspecified) [Erythromycin] | 106 ± 13 | 101 | 96.7 ± 12 | 92.7 | 77.2 ± 9.7 | 113 | 95 ± 17 | 118 ± 36 | 167.6 ± 0.38 |
| Cl.c1ccc(CN(CC2=NCCN2)c2ccccc2)cc1 [Antazoline HCl] | 133.9 ± 0.91 | 123 | 103 ± 1.1 | 119 | 109 ± 9.2 | 144 | 66.7 ± 18 | 92.52 ± 0.86 | 102 ± 8.3 |
| COc1ccc(C(=O)CC(=O)c2ccc(C(C)(C)C)cc2)cc1 [Avobenzone] | 74.2 ± 40 | 126 | 74.1 ± 8.4 | 83.5 | 76.7 ± 5.2 | 119 | 71 ± 1.6 | 106 ± 37 | 141 ± 12 |
| Cc1ccc(-c2cc(C(F)(F)F)nn2-c2ccc(S(N)(=O)=O)cc2)cc1 [Celecoxib] | 139 ± 24 | 110 | 94.7 ± 7.4 | 94.4 | 94 ± 2.9 | 112 | 70.1 ± 3.8 | 93.3 ± 12 | 100.5 ± 1 |
| COc1ccccc1N1CCN(CC(O)COc2cccc3ccccc23)CC1 (stereo unspecified) [Naftopidil] | 116 ± 8.4 | 84.3 | 87.2 ± 14 | 107 | 103 ± 19 | 108 | 67.4 ± 2.8 | 89.8 ± 24 | 104 ± 12 |
| COc1cc(C2c3cc4c(cc3C(OC3OC5COC(C)OC5C(O)C3O)C3COC(=O)C23)OCO4)cc(OC)c1O (stereo unspecified) [Etoposide] | 103 ± 7.8 | 94.2 | 90 ± 4.5 | 89.4 | 84 ± 3 | 69.7 | 120 ± 4.3 | 91.8 ± 6 | 95.3 ± 21 |
| CCCC(=O)OCOC(=O)C1=C(C)NC(C)=C(C(=O)OC)C1c1cccc(Cl)c1Cl (stereo unspecified) [Clevidipine Butyrate] | 106.5 ± 0.58 | 126 | 104 ± 19 | 112 | 105 ± 6.6 | 88.1 | 92.2 ± 1.5 | 100 ± 6.3 | 91 ± 2.4 |
| O=c1oc2c(O)c(O)cc3c(=O)oc4c(O)c(O)cc1c4c23 [Ellagic acid] | 102 ± 15 | 144 | 100 ± 3 | 105 | 177 ± 43 | 125 | 103.5 ± 0.7 | 118 ± 11 | 115 ± 11 |
| CN1C(C(=O)Nc2ccccn2)=C(O)c2ccccc2S1(=O)=O [Piroxicam] | 103 ± 9.8 | 102 | 53.8 ± 29 | 133 | 103 ± 3.6 | 90.5 | 88.27 ± 0.58 | 91.5 ± 17 | 117 ± 13 |
| C[N+](C)(C)CCOC(=O)CCC(=O)OCC[N+](C)(C)C.O.O.[Cl-].[Cl-] [Succinylcholine Chloride Dihydrate] | 109 ± 8 | 104 | 96.9 ± 9.6 | 97.2 | 112 ± 16 | 101 | 61.6 ± 1.2 | 89.3 ± 5.8 | 133 ± 22 |
| CNC(C)C1CCC(N)C(OC2C(N)CC(N)C(OC3OCC(C)(O)C(NC)C3O)C2O)O1.O=S(=O)(O)O (stereo unspecified) [Gentamycin Sulfate] | 119 ± 8.9 | 90.7 | 100 ± 26 | 101 | 94.4 ± 9.3 | 97 | 94.8 ± 20 | 72.4 ± 2 | 116 ± 21 |
| CCN(CCO)CCCC(C)Nc1ccnc2cc(Cl)ccc12.O=S(=O)(O)O (stereo unspecified) [Hydroxychloroquine Sulfate] | 71.8 ± 4.6 | 96.6 | 72.2 ± 1.6 | 81.8 | 84.4 ± 8.1 | 86.5 | 71.4 ± 3.8 | 70.8 ± 2.9 | 101.7 ± 0.69 |
| O=c1ccc2ccc(OCCCCN3CCN(c4cccc5sccc45)CC3)cc2[nH]1 [Brexpiprazole] | 136 ± 21 | 106 | 85.7 ± 10 | 102 | 123 ± 5.6 | 162 | 78.3 ± 6.2 | 115 ± 9.1 | 112 ± 8.2 |
| Nc1ncnc2c1ncn2C1OC(CO)C(O)C1O (stereo unspecified) [Vidarabine] | 64.8 ± 36 | 136 | 90.1 ± 5.1 | 86.9 | 106 ± 6.1 | 96.1 | 80.5 ± 2.9 | 105 ± 19 | 153 ± 7.4 |
| CCOC(=O)C1=C(C)NC(C)=C(C(=O)OCC)C1c1ccccc1C=CC(=O)OC(C)(C)C [Lacidipine] | 107.7 ± 0.7 | 98.1 | 86.5 ± 9.8 | 110 | 88.7 ± 2.9 | 85.7 | 77.1 ± 6.1 | 99.8 ± 1.2 | 133 ± 3.9 |
| CN(CCOc1ccc(NS(C)(=O)=O)cc1)CCc1ccc(NS(C)(=O)=O)cc1 [Dofetilide] | 101.7 ± 0.3 | 114 | 94.8 ± 5.2 | 94.2 | 97.8 ± 17 | 89.3 | 81.6 ± 13 | 90.2 ± 10 | 106 ± 5.1 |
| CC1CC(OC(=O)C(O)c2ccccc2)CC(C)(C)C1 (stereo unspecified) [Cyclandelate] | 110 ± 9.8 | 122 | 87.6 ± 4.9 | 89.1 | 73.5 ± 14 | 113 | 80.8 ± 14 | 93.3 ± 10 | 95.91 ± 0.5 |
| CCOC(=O)c1ncn2c1CN(C)C(=O)c1cc(F)ccc1-2 [Flumazenil] | 114 ± 6.3 | 106 | 89.6 ± 18 | 96.8 | 93.9 ± 2.9 | 92.5 | 118 ± 17 | 103 ± 7.5 | 142 ± 15 |
| Cn1cc[nH]c1=S [Methimazole] | 143 ± 11 | 119 | 130 ± 23 | 112 | 82 ± 21 | 126 | 100.1 ± 0.29 | 107 ± 2.4 | 139 ± 3.8 |
| C[N+](C)(C)CCOC(N)=O.[Cl-] [Carbamoylcholine chloride] | 108 ± 11 | 120 | 89.4 ± 1.1 | 71.4 | 112 ± 4.6 | 124 | 95.6 ± 2.4 | 127 ± 7 | 98.9 ± 1.4 |
| C=CCc1cc(OC)c(O)c(C(=O)NCCO)c1 [Alibendol] | 98.3 ± 18 | 139 | 107 ± 17 | 110 | 68 ± 5 | 133 | 109 ± 3.4 | 115 ± 23 | 138 ± 20 |
